The results in this text go back to the supplement of paper PMC12067093, “Discovery and optimisation of a covalent ligand for TRIM25 and its application to targeted protein ubiquitination” (Chemical Science, 2025).

Targets with the largest changes are over-represented here; the source holds about 21,000 in all.

Compound in this assay: CC1Cc2ccccc2N1C(=O)C1CCCN(C1)C(=O)CCl (mixture of isomers) [TRIM25 ligand 11 (diastereomer mixture)]
Nature of the assay: probe-labelled cysteine peptide fold change vs DMSO (competition) (log2 fold change); higher = less target engagement (more negative = stronger competition). The following applies: THP-1, incubation time: 4 h.
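Note: competitive chemoproteomic profiling in live THP-1 cells with an iodoacetamide desthiobiotin (IA-DTB) probe, comparing probe-labelled peptide intensities in compound-treated cells against DMSO-treated controls.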

Take “EXOSC8_Q96B26_60_LGNTTVICGVK (UniProt Q96B26)”: the “probe-labelled cysteine peptide fold change” value reads like this: (10 µM) 0.0322; (50 µM) 0.0231.

For “ETFDH_Q16134_387_LTFPGGLLIGCSPGFMNVPK (UniProt Q16134)”, the “probe-labelled cysteine peptide fold change” value is, setting by setting: (10 µM) -0.688; (50 µM) -0.698.

Consider “ELP3_Q9H9T3_456_CSEETFR (UniProt Q9H9T3)”, for which the “probe-labelled cysteine peptide fold change” value (10 µM) was determined as 0.298 and the “probe-labelled cysteine peptide fold change” value (50 µM) came to 0.202.

For “ECM1_Q16610_269_FSCFQEEAPQPHYQLR (UniProt Q16610)”, the “probe-labelled cysteine peptide fold change” value (10 µM) came to 0.855 and the “probe-labelled cysteine peptide fold change” value (50 µM) stood at 0.858.

On to “EIF3K_Q9UBQ5_87_CMIDQAHQEERPIR (UniProt Q9UBQ5)”, for which the “probe-labelled cysteine peptide fold change” value reads like this: (10 µM) 0.0313; (50 µM) 0.0963.

For “ENOSF1_Q7L5Y1_67_GTEVVVCAVNALAHHVLNK (UniProt Q7L5Y1)”, the “probe-labelled cysteine peptide fold change” value runs as follows: (10 µM) -0.0438; (50 µM) 0.0621.

As for “EIPR1_Q53HC9_95_VLTCAAVWR (UniProt Q53HC9)”, the “probe-labelled cysteine peptide fold change” value (10 µM) was 0.109 and the “probe-labelled cysteine peptide fold change” value (50 µM) worked out at 0.137.

Turning to “FBN2_P35556_941_CELDTACPR (UniProt P35556)”, the “probe-labelled cysteine peptide fold change” value is 0.213 (10 µM) and 0.26 (50 µM).

As for “FGD3_Q5JSP0_284_QEVCGNLTLQHHMLEPVQR (UniProt Q5JSP0)”, the “probe-labelled cysteine peptide fold change” value (10 µM) stood at 0.0112 and the “probe-labelled cysteine peptide fold change” value (50 µM) was -0.0514.

On to “EHHADH_Q08426_227+233_QHPGCLAQEACVR (UniProt Q08426)”, for which the “probe-labelled cysteine peptide fold change” value came out at 0.147 (10 µM) and 0.0162 (50 µM).

With “FNBP1_Q96RU3_511_RQSGLYDSQNPPTVNNCAQDR (UniProt Q96RU3)”, the “probe-labelled cysteine peptide fold change” value (10 µM) was determined as 0.269 and the “probe-labelled cysteine peptide fold change” value (50 µM) was -0.0608.

“EPHX2_P34913_232_VTGIQLLNTPAPLPTSCNPSDMSHGYVTVKPR (UniProt P34913)”: the “probe-labelled cysteine peptide fold change” value (10 µM) came out at 0.149 and the “probe-labelled cysteine peptide fold change” value (50 µM) was -0.204.

For the target “EIF3M_Q7L2H7_52_GAEISEENSEGGLHVDLAQIIEACDVCLKEDDK (UniProt Q7L2H7)”, the “probe-labelled cysteine peptide fold change” value (10 µM) came to 0.0157 and the “probe-labelled cysteine peptide fold change” value (50 µM) worked out at 0.134.

Regarding “F2_P00734_407_WVLTAAHCLLYPPWDK (UniProt P00734)”, the “probe-labelled cysteine peptide fold change” value (10 µM) turned out to be 0.631 and the “probe-labelled cysteine peptide fold change” value (50 µM) stood at 0.154.

Regarding “FH_P07954_434_LLGDASVSFTENCVVGIQANTER (UniProt P07954)”, the “probe-labelled cysteine peptide fold change” value is, setting by setting: (10 µM) -0.504; (50 µM) -0.961.

“ELP5_Q8TE02_151_LPCTTLCQVLHAVSHQDSCPGDSSSVGK (UniProt Q8TE02)”: the “probe-labelled cysteine peptide fold change” value runs as follows: (10 µM) 0.0565; (50 µM) 0.114.

Consider “FRRS1_Q6ZNA5_107_NAEDLNGPPIGSFTLIDSEVSQLLTCEDIQGSAVSHR (UniProt Q6ZNA5)”, for which the “probe-labelled cysteine peptide fold change” value (10 µM) worked out at 0.66 and the “probe-labelled cysteine peptide fold change” value (50 µM) was 0.341.

Consider “EFTUD2_Q15029_476_IEHTYTGGVDSDLGEAMSDCDPDGPLMCHTTK (UniProt Q15029)”, for which the “probe-labelled cysteine peptide fold change” value by setting is: (10 µM) -0.11; (50 µM) -0.51.

As for “FAR2_Q96K12_104+111_EDMQELLSCTNIIFHCAATVR (UniProt Q96K12)”, the “probe-labelled cysteine peptide fold change” value is, setting by setting: (10 µM) 0.0855; (50 µM) 0.0839.

Turning to “EDC4_Q6P2E9_838_ETCSTLAESPR (UniProt Q6P2E9)”, the “probe-labelled cysteine peptide fold change” value runs as follows: (10 µM) -0.0668; (50 µM) -0.146.

Turning to “EIF1_P41567_94_NICQFLVEIGLAKDDQLK (UniProt P41567)”, the “probe-labelled cysteine peptide fold change” value was -1.14 (10 µM) and -0.0838 (50 µM).

As for “FUBP3_Q96I24_366_CGLVIGK (UniProt Q96I24)”, the “probe-labelled cysteine peptide fold change” value (10 µM) is -0.0888 and the “probe-labelled cysteine peptide fold change” value (50 µM) came out at 0.0606.

Take “FLNB_O75369_991_KVVPCLVTPVTGR (UniProt O75369)”: the “probe-labelled cysteine peptide fold change” value (10 µM) was -0.0645 and the “probe-labelled cysteine peptide fold change” value (50 µM) was -0.0535.

Turning to “FUBP3_Q96I24_109_IQAESGCK (UniProt Q96I24)”, the “probe-labelled cysteine peptide fold change” value is, setting by setting: (10 µM) 0.00832; (50 µM) 0.192.

“FASN_P49327_2369_AKLTPGCEAEAETEAICFFVQQFTDMEHNR (UniProt P49327)”: the “probe-labelled cysteine peptide fold change” value (10 µM) is -0.0758 and the “probe-labelled cysteine peptide fold change” value (50 µM) is -0.005.

Take “FAM111B_Q6SJ93_212_LCIYALK (UniProt Q6SJ93)”: the “probe-labelled cysteine peptide fold change” value was -0.05 (10 µM) and -0.0141 (50 µM).

On to “FAM98B_Q52LJ0_220_INDALSCEYECR (UniProt Q52LJ0)”, for which the “probe-labelled cysteine peptide fold change” value is -0.00202 (10 µM) and 0.0911 (50 µM).

Consider “FTH1_P02794_91_KPDCDDWESGLNAMECALHLEK (UniProt P02794)”, for which the “probe-labelled cysteine peptide fold change” value stood at 0.166 (10 µM) and 0.847 (50 µM).

As to “FAM111B_Q6SJ93_351_NYYFCSLPR (UniProt Q6SJ93)”, the “probe-labelled cysteine peptide fold change” value (10 µM) was -0.00273 and the “probe-labelled cysteine peptide fold change” value (50 µM) came to 0.026.

Turning to “FHL2_Q14192_275_GFLTERDDILCPDCGK (UniProt Q14192)”, the “probe-labelled cysteine peptide fold change” value was -0.0813 (10 µM) and -0.0756 (50 µM).

Consider “EIF1B_O60739_69_FACNGTVIEHPEYGEVIQLQGDQRK<|>EIF1_P41567_69_FACNGTVIEHPEYGEVIQLQGDQRK (UniProt P41567+O60739)”, for which the “probe-labelled cysteine peptide fold change” value (10 µM) is -0.358 and the “probe-labelled cysteine peptide fold change” value (50 µM) is -0.022.

Turning to “EEF1A1_P68104_411_FLKSGDAAIVDMVPGKPMCVESFSDYPPLGR (UniProt P68104)”, the “probe-labelled cysteine peptide fold change” value runs as follows: (10 µM) 0.947; (50 µM) 1.14.

On to “EPRS_P07814_1301+1309_VACVQVVIIPCGITNALSEEDK (UniProt P07814)”, for which the “probe-labelled cysteine peptide fold change” value is -0.162 (10 µM) and -0.139 (50 µM).

Regarding “FAM241A_Q8N8J7_2_CSAGELLR (UniProt Q8N8J7)”, the “probe-labelled cysteine peptide fold change” value runs as follows: (10 µM) 0.306; (50 µM) 0.559.

As for “EIF3D_O15371_438_WTCCALLAGSEYLK (UniProt O15371)”, the “probe-labelled cysteine peptide fold change” value is, setting by setting: (10 µM) -0.0143; (50 µM) 0.0445.

On to “EXOC5_O00471_194_YHDLECQLIQEFTSAQR (UniProt O00471)”, for which the “probe-labelled cysteine peptide fold change” value amounted to 0.139 (10 µM) and 0.157 (50 µM).

Consider “FECH_P22830_403_QLTLSCPLCVNPVCR (UniProt P22830)”, for which the “probe-labelled cysteine peptide fold change” value turned out to be 0.0323 (10 µM) and 0.0221 (50 µM).

Turning to “F2_P00734_564_RGDACEGDSGGPFVMK (UniProt P00734)”, the “probe-labelled cysteine peptide fold change” value turned out to be 0.606 (10 µM) and 0.325 (50 µM).
